Results filed as inconclusive are left out. Activity calls are given as the source filed them. The call rests on the fitted dose curve; in most records, active means well fitted cell-killing curve with a large enough effect; inconclusive means small, poorly fitted or top-dose-only effect; inactive means no such curve, though single readings can be large or run the other way.
Assay: qHTS of pediatric cancer cell lines to identify multiple opportunities for drug repurposing: Primary screen for SK-N-MC cells (AID 1347093)
Conditions: SK-N-MC viability, CellTiter-Glo luminescence, 48 h; series mostly up to 46 µM
Summary of the method: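 Metabolically active cells were quantified by ATP-dependent luminescence (CellTiter-Glo, 15 min at room temperature) following 48 h treatment. Cells had been plated at 500-1,000 per well and settled for 5 h beforehand.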
Potency means the concentration at half of the fitted maximal effect.

Row | Structure (SMILES) | Potency
1 | Fc1cc(-c2cccc3ncc(-c4cnn(C5CCNCC5)c4)nc23)cc(F)c1CN1CCOCC1 | 14.8 µM (active)
2 | O=C(Nc1nc2cccc(-c3ccc(CN4CCS(=O)(=O)CC4)cc3)n2n1)C1CC1 | 5.26 µM (active)
3 | C[C@@H](Oc1cc(-c2cnn(C3CCNCC3)c2)cnc1N)c1c(Cl)ccc(F)c1Cl | 2.35 µM (active)
4 | CN(C)CCCN=c1c2ccccc2n(C)c2[nH]c(=O)n(C)c(=O)c12 | 2.96 µM (active)
5 | Nc1nccc(Oc2ccc(NC(=O)c3c[nH]cc(-c4ccc(F)cc4)c3=O)cc2F)c1Cl | 2.35 µM (active)
6 | COC(=O)C1=C(C)NC(C)=C(C(=O)OCCN2CCN(C(c3ccccc3)c3ccccc3)CC2)C1c1cccc([N+](=O)[O-])c1 (stereo not drawn) | 6.68 µM (active)
7 | CC1(O)CC(c2nc(-c3ccc4ccc(-c5ccccc5)nc4c3)c3c(N)nccn23)C1 (stereo not drawn) | 0.0418 µM (active)
8 | Nc1cccc(-c2cc3c(Oc4cccc(O)c4)ncnc3[nH]2)c1 | 1.05 µM (active)
9 | Cc1cc(CN2CCN(c3c(Br)cnc4nc(-c5ccc(N6CCN(C)CC6)cc5)[nH]c34)CC2)no1 | 1.18 µM (active)
10 | CC(=O)c1c(C)c2cnc(Nc3ccc(N4CCNCC4)cn3)nc2n(C2CCCC2)c1=O | 20.9 µM (active)
11 | Cn1cncc1[C@@](N)(c1ccc(Cl)cc1)c1ccc2c(c1)c(-c1cccc(Cl)c1)cc(=O)n2C | 1.66 µM (active)
12 | Cc1cn2c(-c3cn[nH]c3)cnc2c(Nc2ccc(C(=O)N3CCNCC3)cc2F)n1 | 1.66 µM (active)
13 | Cc1cc(N2CCOCC2)cc2[nH]c(-c3c(NC[C@@H](O)c4cccc(Cl)c4)cc[nH]c3=O)nc12 | 0.0118 µM (active)

Source: PubChem BioAssay (NCATS)
